# Reference: PubChem BioAssay (NCI)
# The panel holds about 83,000 compounds, 20% with a hit somewhere; the sample as a whole holds those more often.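 48-hour exposure, single concentration, 96-well plates; percent growth endpoint where 0 means no net growth. Active: below 10.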 A number with no mark means an inactive call. Calls of active or inactive are those of the source.
# Tests used:
# Assay in all cases: NCI-60 one-dose screen, 48 h (100 = growth as untreated, 0 = no growth, -100 = all killed)
# Settings in all cases: 10 µM unless noted
# [1] = tested on: HCT-15 colon
# [2] = tested on: HT29 colon
# [3] = tested on: SNB-75 CNS
# [4] = tested on: SNB-19 CNS
# [5] = tested on: U251 CNS
# [6] = tested on: PC-3 prostate
# [7] = tested on: SK-MEL-5 melanoma
# [8] = tested on: UACC-62 melanoma
# [9] = tested on: SK-MEL-28 melanoma
# [10] = tested on: LOX IMVI melanoma
SMILES,growth [1],growth [2],growth [3],growth [4],growth [5],growth [6],growth [7],growth [8],growth [9],growth [10]
O=C(O)c1cccc2c1-c1ccc(Cl)cc1C2,102%,109%,88.2%,105%,108%,108%,103%,102%,108%,
CCN1CCN(C(=O)[C@]23CCC(C)(C)C[C@H]2C2=CC[C@@H]4[C@@]5(C)CC/C(=N/O)C(C)(C)[C@@H]5CC[C@@]4(C)[C@]2(C)CC3)CC1,15.4%,28.3%,59.3%,70.4%,38%,39.6%,86.5%,87.9%,73.2%,
COc1ccc(C2CC(=O)c3c(nc4ccc(Cl)cc4c3N)C2)cc1 (stereo not drawn),92.5%,101%,95.7%,103%,106%,101%,98.3%,99.5%,98.4%,
O=C1C(=O)c2ccccc2C(O)=C1CCCc1ccc(C2CCCCC2)cc1,41.4%,41.8%,54.9%,39.9%,45.4%,39.2%,20.6%,47.9%,47.4%,
COc1cccc2c1C(=O)c1c(O)c3c(c(O)c1C2=O)C[C@@](O)(C(=O)CO)C[C@@H]3OC1C[C@H](N)[C@H](O)[C@H](C)O1 (stereo partly drawn),18.4%,-13.1% (active),-76.1% (active),8.7% (active),2.94% (active),-2.52% (active),-86.4% (active),-59% (active),-30% (active),
C=C(C)[C@@H]1CC[C@]2(C(=O)O)CC[C@]3(C)[C@H](CC[C@@H]4[C@@]5(C)C/C(=C/c6ccc(OC)cc6)C(=O)C(C)(C)[C@@H]5CC[C@]43C)[C@@H]12,5.16% (active),16%,27.2%,32.3%,25.4%,15.5%,6.21% (active),17.1%,41.3%,
N=C(N)c1ccc(-c2ccc(-c3cc(F)cc(F)c3)o2)nc1,77.4%,26.2%,72.1%,93.2%,85.9%,82.4%,88.7%,96.3%,98.7%,
Nc1c(Cl)cc(N=Nc2ccccc2)cc1Cl,93%,100%,74%,100%,94.5%,96.2%,94.3%,57.5%,106%,
COc1ccc2c(c1)C(Br)=C(CCO)C2c1ccccc1 (stereo not drawn),87.6%,41.8%,57%,57.7%,55.8%,54.5%,96.5%,60%,69.5%,
Nc1c2c(nc3ccc(Cl)cc13)CC(c1ccc(O)cc1)CC2=O (stereo not drawn),29.3%,101%,30.5%,45.8%,47.2%,49.2%,23.6%,32.8%,57%,
c1ccc2c(-c3nc(-c4c[nH]c5ncccc45)cs3)c[nH]c2c1,84.9%,79.2%,88.4%,97.8%,104%,84.2%,106%,96.9%,112%,
O=C(/C=C\c1ccc2c(c1)OCO2)/C=C/c1ccc2c(c1)OCO2,11%,32.1%,75.7%,68.9%,19.4%,91.1%,84%,75.1%,105%,
C=C(C)[C@@H]1CC[C@]2(C=O)CC[C@]3(C)[C@H](CC[C@@H]4[C@@]5(C)C/C(=C/c6cccnc6)C(=O)C(C)(C)[C@@H]5CC[C@]43C)[C@@H]12,57.6%,72%,101%,84.4%,73.4%,41.8%,74.4%,61.5%,93.3%,
O=C1/C(=C\c2ccco2)SC(=S)N1CCc1ccc(O)cc1,92.7%,114%,78.5%,95.6%,96.7%,97.5%,97.4%,85.3%,98.3%,
Cn1cc(-c2nc(-c3c[nH]c4ncccc34)cs2)c2cc(Cl)ccc21,31.2%,38.5%,63.6%,74.4%,40%,42.4%,83.3%,64.3%,80.1%,
c1csc(-c2nc(-c3cc4ccccc4c(N4CCOCC4)n3)cs2)c1,90.4%,97.1%,81.5%,87.1%,82.2%,93.4%,54.5%,28.9%,55.2%,
Cn1cc(-c2nc(-c3c[nH]c4ncccc34)cs2)c2ccccc21,64.3%,88.2%,77.6%,92.8%,96.6%,80.6%,94.2%,84.6%,105%,
CC(C)(C)n1cc(-c2ccnc(NCCCNS(=O)(=O)c3ccc(Cl)cc3)c2)c(-c2cccc(F)c2)n1,9.66% (active),27.6%,76.5%,80%,61.7%,49.7%,70.7%,84.6%,89.4%,
O=C1c2cccc3cccc(c23)C(=O)N1CC#Cc1ccc2c3c(cccc13)C(=O)N(CCO)C2=O,82.1%,96.5%,69.9%,96.3%,93.1%,84.8%,90.8%,93.1%,112%,
C/C(=N\Nc1cc(C)c2ccccc2n1)c1ccccn1,21%,-90.8% (active),31.5%,19.9%,-86.5% (active),15.9%,-72.1% (active),-52% (active),-93.7% (active),-78.5% (active)
O=C(NC1=CC(=O)c2ccccc2C1=O)c1ccccc1,29.1%,71.2%,34%,36.3%,21.1%,16.6%,0.587% (active),15%,52.3%,
Nc1c2c(nc3ccc(Cl)cc13)CC(c1ccccc1)CC2=O (stereo not drawn),16.7%,13.1%,23.4%,37%,40.9%,54.8%,30.6%,23.7%,51.5%,
CC(=O)O[C@H]1CC[C@@]2(C)[C@@H](CC[C@@H]3[C@@H]2CC(=O)[C@@]2(C)[C@H]3C[C@@H](C3CCCC3=O)[C@@H]2C(C)=O)C1 (stereo partly drawn),106%,95.6%,97.4%,94.2%,102%,93.1%,108%,91.6%,113%,
COc1cc(-c2cc(-c3nc4ccc(F)cc4[nH]3)[nH]n2)cc(OC)c1OC,24.1%,69.3%,15.2%,70.8%,46.2%,-18.1% (active),-50.2% (active),-25.4% (active),7.54% (active),
O=C(/C=C/c1cccc2ccccc12)Nc1ncc(Cc2ccccc2)s1,12.2%,14.1%,-17.2% (active),9.85% (active),1.44% (active),30.3%,10.6%,15.9%,44.1%,
Fc1ccc2nc(-c3cc(-c4ccc5c(c4)OCO5)n[nH]3)[nH]c2c1,57.5%,61.6%,35.6%,72.1%,41.1%,23.3%,20.4%,53.7%,75.3%,
COc1ccc(-c2cc(/C=C/C(=O)c3ccc(N)cc3)[nH]n2)cc1,17%,10.4%,-0.764% (active),27.6%,14.4%,26.4%,23.9%,24.7%,34.6%,
C(=C\c1c[nH]c2ccccc12)/c1ccc2ccccc2n1,53.9%,33.4%,81.1%,84.4%,59.7%,59.3%,96%,86.8%,107%,
